# Most compounds without a hit are left out; they make up all but 3.4% or so of the library.
# MITF inh = MITF inhibitors, primary screen, biochemical, AlphaScreen, human; 0.91% of 650,000 active; inhibition, % at 2.6 µM; AlphaScreen MITF homodimerization, bead proximity signal; Microphthalmia-associated transcription factor (Homo sapiens), O75030; in the data active = inhibition above about 50%;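 also: 0% = vehicle wells with protein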
# Target sequence (O75030 whole entry, looked up): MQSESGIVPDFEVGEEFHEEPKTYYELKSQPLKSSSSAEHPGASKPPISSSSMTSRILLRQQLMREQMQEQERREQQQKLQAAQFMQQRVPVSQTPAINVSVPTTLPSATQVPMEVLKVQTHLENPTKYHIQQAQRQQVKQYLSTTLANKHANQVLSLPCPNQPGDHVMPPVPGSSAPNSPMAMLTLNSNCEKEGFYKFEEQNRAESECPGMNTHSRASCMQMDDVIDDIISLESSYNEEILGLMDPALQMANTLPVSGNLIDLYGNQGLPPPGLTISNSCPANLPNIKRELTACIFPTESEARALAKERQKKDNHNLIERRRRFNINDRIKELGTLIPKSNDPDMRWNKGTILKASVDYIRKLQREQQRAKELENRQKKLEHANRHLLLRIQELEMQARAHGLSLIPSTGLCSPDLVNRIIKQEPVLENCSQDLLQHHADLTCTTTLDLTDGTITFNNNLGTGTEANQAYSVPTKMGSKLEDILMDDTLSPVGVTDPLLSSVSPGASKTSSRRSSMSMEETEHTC
# GPR151 activ = activators of human GPR151, primary screen, cell-based, PathHunter beta-arrestin, luminescence; PathHunter beta-arrestin GPR151 cells; activation, % at 11.2 µM; 1% of 650,000 active; in the data active = activation above about 4.9%;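 also: 0% = median of compound wells and 100% = cells with positive control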
# FBW7 activator = FBW7 E3 ligase activators, primary screen, biochemical, AlphaScreen, human. F-box/WD repeat-containing protein 7 (Homo sapiens), Q969H0. 0.13% of 650,000 active. AlphaScreen FBW7–phospho-cyclin E peptide binding, activator screen. normalized activity (activation), % at 26.1 µM. AID 1259310, 2017; in the data active = normalized activity above about 1.9%;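 also: purified mutant Fbw7 with reduced substrate affinity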
# TEAD-YAP inh = TEAD-YAP interaction inhibition, primary screen, TEAD-YAP interaction inhibitor project, luminescence, HEK-TIYL cells. TEAD-Gal4/YAP UAS-luciferase luminescence. 1.4% of 640,000 active. inhibition, % at 9.12 µM; in the data active = inhibition above about 32%;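 also: 0% = median of test compound wells and 100% = reference inhibitor wells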
# * hit, by the source's call.
SMILES,MITF inh,GPR151 activ,FBW7 activator,TEAD-YAP inh
O=C(O)c1ccccc1,-4,0,0,-1
COc1ccc(CCNc2cc(N3CCN(S(=O)(=O)N(C)C)CC3)ccc2[N+](=O)[O-])cc1OC,5,2,0,39*
Cc1ccnc(NC(=O)c2cc3ccccc3o2)c1,4,-8,1,56*
COc1cc(C(=O)Nc2sc3c(c2C#N)CCC(C)C3)cc(OC)c1OC (stereo not given),9,0,1,9
Fc1ccc(Br)cc1SCCc1ccncc1,-1,-1,0,5
COc1ccc(CCNc2nc(-c3ccc(OC)nc3)nc3c2ncn3-c2ccsc2)cc1,-7,0,0,46*
CNC(=O)c1ccccc1Nc1cc(NC(=O)Cc2cccs2)ncc1C(F)(F)F,8,-1,0,74*
O=C(N/N=C/c1cccc2ccccc12)c1n[nH]c2c1CCC2,15,-1,0,47*
CCc1cc2c3c(c1)C1(C(=O)N3C(C)(C)C=C2C)C(C#N)=C(N)OC2=C1C(=O)CC(C)(C)C2 (stereo not given),14,0,0,3
Cn1nc(-c2ccc([N+](=O)[O-])cc2)nc2c(=O)n(C)c(=O)nc1-2,7,-8,0,55*
O=C(c1ccc(S(=O)(=O)c2ccc(Br)cc2)c([N+](=O)[O-])c1)N1CCCCCC1,15,1,0,35*
CCOc1ccc2nc(SCC(=O)NCC3CCCO3)c(C#N)cc2c1 (stereo not given),6,-1,0,-2
Cc1ccc(Cc2cnc(NC(=O)COc3ccccc3)s2)cc1,14,0,0,52*
Cc1sc2ncnc(N/N=C/c3ccc([N+](=O)[O-])o3)c2c1C,8,0,-1,35*
S=C(NCc1ccc(Cl)cc1)Nc1ccncc1,9,1,0,44*
O=C(c1cccc(-n2cnnn2)c1)N1CCN(C(=O)[C@@H]2C[C@H]2c2ccc(F)cc2)CC1,8,0,1,-6
Cc1cnc(Nc2ncccn2)nc1NCc1cccc(C(F)(F)F)c1,-11,0,0,0
O=C(CSc1ncn(-c2ccccc2)n1)Nc1ccc([N+](=O)[O-])cc1O,-11,-1,0,28
Cc1c(C(C)NC(=O)c2cc(COc3cccc4cnccc34)on2)cnn1C (stereo not given),12,-1,0,43*
Cc1nnc(NC(=O)C2CCN(c3nc4ccccc4s3)CC2)s1,11,0,0,6
Cc1c(C(=O)NCc2ccccn2)sc2ncnc(N3CCN(c4ccccc4F)CC3)c12,30,1,0,-5
Cn1c(NC(=O)c2ccc(Cl)c(Cl)c2)nc2ccccc21,22,0,0,-20
Cc1nc2c(c(C)nn2C(C)(C)C)c(C)c1CCC(=O)O,6,0,0,1
O=C(NCCN1CCOCC1)c1ccnc(NCCCN2CCCC2=O)c1,-6,-2,0,-11
O=C(NCc1ccccc1)C(=O)NCc1cccnc1,1,2,0,-7
SMILES,MITF inh,GPR151 activ,FBW7 activator,TEAD-YAP inh
C/C(=N\NC(=O)c1n[nH]c2c1CCC2)c1ccco1,4,0,0,52*
Cc1ccc(-c2nnc(Nc3ccccc3)o2)cc1,5,-10,0,44*
Cc1ccc(S(=O)(=O)Nc2nccnc2-c2ccc(C=O)cc2)nc1,-7,3,0,-52
CCOC(=O)c1c(NC(=O)CSc2nnc(CNC(=O)Cc3ccc(OC)cc3)n2Cc2ccccc2)sc2c1CCCCC2,22,0,0,-12
O=c1[nH]nc(Cc2ccccc2)c2ccccc12,4,0,0,-13
CCOC(=O)C(CC)/C(C)=N\NC(=O)c1ccccc1O (stereo not given),0,1,-1,59*
CCN(CC)c1ccc(/C=N/NC(=O)c2cc(C)oc2C)c(O)c1,10,-4,-1,53*
NC(=O)c1cc2ccc(O)cc2oc1=Nc1ccc(-c2ccccc2)cc1,13,1,1,-9
CCOCCOC(=O)C1=C(C)NC2=C(C(=O)CC(c3ccccc3)C2)C1c1cccc2ccccc12 (stereo not given),-7,0,0,3
Nc1nnc(SCC(=O)NCCCCNC(=O)CSc2nnc(N)s2)s1,-1,1,0,-2
Cc1c(C(=O)OCc2ccccc2)[nH]c2c1C(=O)CC(c1ccco1)C2 (stereo not given),15,0,0,57*
c1cncc(CN2CCC(c3ccc4c(c3)OCO4)CC2)c1,-5,0,0,0
C/C(=N\NC(=O)c1cc(-c2ccc(CC(C)C)cc2)n[nH]1)c1ccncc1,0,-1,0,67*
CCOc1ccc(C)cc1S(=O)(=O)Nc1ccc(F)cc1,-1,-2,0,-9
C=CCSc1nc(N)c(C#N)c(-c2ccco2)c1C#N,-5,-1,0,-13
COc1ccc(CC(=O)Nc2cc(Nc3ccccc3C(N)=O)c(C(F)(F)F)cn2)cc1,-2,-2,0,98*
O=C(Nc1ncc([N+](=O)[O-])s1)c1ccc(Cl)cc1Cl,4,-11,0,64*
COc1ccc(N(CC(=O)Nc2cccc(C)c2C)S(C)(=O)=O)cc1OC,19,-2,0,-3
CCOC(=O)c1ccccc1NC(=O)CN1C(=O)C(C)N(c2ccc(C)cc2)C1=O (stereo not given),7,0,0,46*
CC(C)n1cnc2c(NC3CC3)nc(Nc3cnccn3)nc21,8,2,0,38*
COc1ccccc1NC(=O)c1ccc(F)c(S(=O)(=O)N2CCCCCC2)c1,-11,1,0,2
COc1ccccc1-n1c(SCC(=O)Nc2nccs2)nnc1-c1cccnc1,0,0,0,56*
CC(=O)Nc1ccc(C(=O)N(Cc2ccc(OC3CCOC3)cc2)Cc2ccccn2)cc1 (stereo not given),4,2,0,-2
CS(=O)(=O)Nc1ccc(-c2cnc3cccc(Nc4cc(-c5ccccc5)ccn4)c3c2)cc1,21,-1,2.4*,12
CCCNc1ccc2ncc(-c3cccc(C(N)=O)c3)n2n1,13,0,0,33*
SMILES,MITF inh,GPR151 activ,FBW7 activator,TEAD-YAP inh
Cc1c(C(=O)OCC(=O)c2ccccc2Cl)cccc1[N+](=O)[O-],-3,1,0,-8
CC[n+]1c(/C=C2\Sc3ccccc3N2C)ccc2ccc(C)cc21,1,0,0,77*
O=C(O)CCNc1cc(N2CCCCC2)c2noc3c2c1C(=O)c1ccccc1-3,89*,3,0,14
COCCOC(=O)C1=C(C)NC2=C(C(=O)CC(c3ccc(Cl)cc3)C2)C1c1cccc(OC)c1OC (stereo not given),-7,0,0,19
O=C(/C=C/c1ccc(Cl)cc1)Nc1nnc(C(F)(F)F)s1,-3,1,0,-6
COc1cccc(C2=CC(c3ccc(OC)cc3OC)n3nnnc3N2)c1 (stereo not given),2,3,0,48*
Cc1csc2nc(CS(=O)(=O)c3ccc(Cl)cc3)cn12,-5,2,0,6
